USP1 inh – Inhibitors of USP1/UAF1: Primary Screen | Ubiquitin carboxyl-terminal hydrolase 1 (Homo sapiens), O94782 | recombinant USP1/UAF1, Ub-Rhodamine cleavage fluorescence | Potency, µM (top dose mostly 57.1 µM), hits mostly inhibitors | 390,000 compounds, 0.23% hits | AID 743255, 2014; note: nearly all actives have a fitted effect of over 60% in size
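High-throughput fluorogenic screen: 1nM USP1/UAF1 complex, Ub-Rho substrate 150nM final, 50mM HEPES pH 7.8 with 0.5mM EDTA, 0.1 mg/ml BSA, 1mM TCEP and 0.01% Tween-20.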
Coupling enz – qHTS Assay for Inhibitors of Fructose-1,6-bisphosphate Aldolase from Giardia Lamblia: Coupling assay counterscreen. AID 2472, 2010. activity change, negative = inhibition, % at 58.2 µM, hits read low. 290,000 compounds, 0.67% hits. coupling enzyme system counterscreen, AmpLite Red fluorescence; in the data active = activity change below about -30%
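Compounds tested against the coupling enzymes alone at 57.5 uM final; readout was AmpLite Red fluorescence (525/598 nm) after 20 min at RT.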
PI4K2A block – qHTS for small molecular inhibitors of PI4K2A | Phosphatidylinositol 4-kinase type 2-alpha (Homo sapiens), Q9BTU6 | purified PI4K2A, ADP-Glo luminescence, 1 h; active compounds read low | activity change, negative = inhibition, % at 76.9 µM | 420,000 compounds, 0.13% hits | AID 1346378, 2018; in the data active = activity change below about -50%; inconclusive = mostly about -30% to -49%
Target sequence (Q9BTU6 whole entry, looked up): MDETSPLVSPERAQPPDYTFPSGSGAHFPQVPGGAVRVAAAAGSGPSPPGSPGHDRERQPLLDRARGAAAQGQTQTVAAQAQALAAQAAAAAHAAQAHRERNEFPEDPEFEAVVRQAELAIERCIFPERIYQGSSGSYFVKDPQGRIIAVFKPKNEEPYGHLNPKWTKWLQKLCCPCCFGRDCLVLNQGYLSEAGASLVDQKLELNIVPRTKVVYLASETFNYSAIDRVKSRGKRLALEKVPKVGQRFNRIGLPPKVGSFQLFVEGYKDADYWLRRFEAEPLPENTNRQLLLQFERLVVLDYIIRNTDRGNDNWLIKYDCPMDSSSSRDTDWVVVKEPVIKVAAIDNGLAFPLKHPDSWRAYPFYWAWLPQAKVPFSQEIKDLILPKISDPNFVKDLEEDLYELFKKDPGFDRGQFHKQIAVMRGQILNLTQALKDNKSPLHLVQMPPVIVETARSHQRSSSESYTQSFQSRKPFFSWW
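Compounds are screened against recombinant PI4K2A using PI as substrate and ATP, the latter dispensed at 300 microM. Reactions run one hour at ambient temperature before ADP-Glo detection; full inhibition defined by wells lacking enzyme.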
GALK inh – qHTS Assay for Inhibitors of Human Galactokinase (GALK); Purified GALK, Kinase-Glo residual ATP luminescence; Potency, µM (top dose mostly 57.5 µM), usual class: inhibitors; 270,000 compounds, 0.007% hits
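5 nM enzyme, 35 uM ATP, 100 uM galactose, 20 mM HEPES pH8.0, 5 mM MgCl2; 1 h RT; residual ATP by Kinase-Glo Plus luminescence, qHTS format.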
Eya2 phos inh – qHTS Assay for Inhibitors of the Phosphatase Activity of Eya2. Protein phosphatase EYA2 (Homo sapiens), O00167. AID 488837, 2010. 330,000 compounds, 0.006% hits. recombinant Eya2, OMFP fluorescence dephosphorylation (OMFP is methylfluorescein phosphate). Potency, µM (doses to about 76.9 µM), most hits filed as inhibitors
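Eya2 protein (added as 0.2 uM solution) was preincubated with compound for 10 min at ambient temperature in 50 mM HEPES pH 7.5, 50 mM NaCl, 5 uM MgCl2, 0.05% BSA, 1 mM DTT. OMFP (added at 50 uM) then reacted 10 min; fluorescence read at 485/525 nm.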
USP2a block – qHTS Assay for Inhibitors of Ubiquitin-specific Protease USP2a Using CHOP2 as the Reporter | AID 463254, 2010 | 330,000 compounds, 0.01% hits | Potency, µM (series often up to 38.3 µM), actives largely listed as inhibitors | USP2 core, Ub-CHOP2 coupled fluorogenic reporter, 485/531
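Cell-free coupled assay: 10nM USP2 core preincubated 30min RT with compound in Tris-HCl pH 8.0/CaCl2/CHAPS buffer, then 25nM Ub-CHOP2 and 25nM reporter substrate; fluorescence (Ex 485/Em 531) read after 60min RT, normalized to NEM inhibition, concentration-response curves fitted.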
Of the large screens only hits and unclear results are named; the others gave an inactive call. Shown are actives, neighbours in structure and some others; about 0.71% of the full set was active somewhere. Unless noted, calls come from the whole dose curve; as a rule, active = well fitted curve in the direction sought with a large enough effect; inconclusive = small, poorly fitted or top-dose-only effect, or another doubt; inactive = no such curve, though single readings can be large; an effect the other way counts as inactive or inconclusive.

Fc1ccc(C2=CC(c3ccco3)n3ncnc3N2)cc1 (centres undefined)	USP1 inh inconclusive
O=C(CSc1nc2ccccc2c(=O)n1CCC(=O)N1CCN(c2ccccc2)CC1)NCC1CCCO1 (centres undefined)	none
C1=C(c2ccc(-c3ccccc3)cc2)Nc2ncnn2C1c1ccco1 (centres undefined)	USP1 inh 14µM, Eya2 phos inh inconclusive, USP2a block inconclusive
CCc1ccc(CNc2ccc3c(c2)ncn3CC)cc1	none (no result: GALK inh)
Nc1nc2ccccc2n1Cc1ccc(F)cc1	none (no result: USP1 inh, Coupling enz, GALK inh, Eya2 phos inh, USP2a block)
CCOC(=O)CSc1nc2ccccc2c(=O)n1CCN1CCOCC1	none
CCOC(=O)c1c(C)n(-c2ccc(C)cc2)c2c(C(C(C)=O)C(=O)O)c(Br)c(O)c(O)c12 (centres undefined)	Coupling enz -34
Oc1ccc(/C=C/c2ccc3ccccc3n2)cc1	PI4K2A block -75
COc1cccc(-c2ccc3ncnc(NCCNC(C)=O)c3c2)c1	none (no result: USP1 inh, PI4K2A block, GALK inh, Eya2 phos inh, USP2a block)
CC(C)n1cc(/C=C/c2cc[n+](C)cc2)c2ccccc21	USP1 inh 32µM, Coupling enz -33, Eya2 phos inh inconclusive, USP2a block inconclusive
CS(=O)(=O)c1cc([N+](=O)[O-])c(Sc2nc3ccccc3[nH]2)c([N+](=O)[O-])c1	Coupling enz -41
O=C(c1ccc(F)cc1)c1cc2ccc(O)cc2oc1=O	PI4K2A block -88
CCn1c(C)nc2cc(-c3nc4n(n3)Cc3ccccc3-4)ccc21	USP1 inh inconclusive, PI4K2A block -69
CCCCNC(=O)CSc1nc2ccc(N3CCOCC3)cc2c(=O)n1CCc1ccccc1	Coupling enz -37
O=C1C(=O)c2ccc(-c3ccccc3)cc2-c2ccccc21	USP1 inh 5µM, Coupling enz -72, PI4K2A block -63, GALK inh inconclusive
CCN1C(=O)[C@H]2[C@H]3[C@H](O)[C@H](O)C/C(=N/NC(=O)OCc4ccccc4)[C@H]3CC[C@@H]2C1=O	none (no result: USP1 inh, PI4K2A block, GALK inh, Eya2 phos inh, USP2a block)
C=CCn1c(C)c(/C=C/c2cc[n+](C)cc2)c2ccccc21	USP1 inh 35µM, Eya2 phos inh inconclusive, USP2a block inconclusive
Cc1cccc(NC2=C/C(=N/S(=O)(=O)c3cccs3)c3ccccc3C2=O)c1	USP1 inh inconclusive
C(=Cc1c[nH]c2ccccc12)c1nccc2ccccc12	USP1 inh inconclusive (no result: Coupling enz, GALK inh, Eya2 phos inh, USP2a block)
C=CCn1cc(/C=C/c2cc[n+](C)cc2)c2ccccc21	USP1 inh 32µM, USP2a block inconclusive
Nc1ccc2c(c1)C(=O)C(=O)c1ccccc1-2	USP1 inh 1.3µM, PI4K2A block inconclusive, GALK inh 6.3µM
CCOC(=O)c1c(C)n(-c2ccc(C)cc2)c2c(CC(C)=O)c(Br)c(OC)c(O)c12	none
C=CCNC(=S)Nc1cccc2ccccc12	Coupling enz -51
O/C(=C\c1ccc2ccccc2n1)c1ccc(O)cc1O	USP1 inh 28µM
CC(C)C[C@@H](CC(=O)N[C@@H](CCCN)CC(=O)N[C@@H]1CCNC[C@H]1C(=O)N[C@H](CC(=O)N[C@@H](CCC(=O)O)CC(=O)O)Cc1ccccc1)NC(=O)[C@@H]1CCCC[C@H]1N	none (no result: USP1 inh, PI4K2A block, GALK inh, Eya2 phos inh, USP2a block)
CCC(=O)CC(NC(=O)OC)c1ccc(F)cc1 (centres undefined)	none (no result: USP1 inh, PI4K2A block, GALK inh, Eya2 phos inh, USP2a block)
CCCC(=Nc1ccc(N)cc1)C1=C(O)C(C(=O)OC)C(C)(C)CC1=O (centres undefined)	USP1 inh inconclusive, Coupling enz -41, PI4K2A block inconclusive
Oc1ccc(/C(Cc2ccc3ccccc3n2)=N\Nc2ccccc2)c(O)c1	USP1 inh inconclusive

Screening data (PubChem BioAssay)
